Data from PubChem BioAssay AID463205 (Broad Institute, 2010).
Out of some 2,400 compounds screened, about 20 (0.8%) were called active. This is one part of a sample in which actives are shown more often than they occur.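 The calls were made as follows: active = AC50 no more than ten times the highest tested concentration, or full inhibition at every dose giving a flat fit (cut at about 30 µM in these data); inconclusive = flat fit with activity between 30% and 70%, or poor-quality invalid fit; inactive = AC50 more than ten times the top tested dose.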

Assay: inhibitors of ADP-Glo detection reagents, dose response, artefact control for GSK-3a inhibitor project, biochemical, luminescence, cell-free, homogeneous (AID 463205);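 also: kinase-free counter-screen against the ADP-Glo detection reagents only; potency is for inhibitors that reduce the luminescence signal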
Details: 5 uM ADP

AC50, inactive:
CCOC(=O)c1cnc2c(Cl)c(Cl)ccc2c1N1CCN(C)CC1 > 30 µM
O=C(CCN1CCOCC1)Nc1cccc(Br)c1 > 30 µM
Nc1nc2n(n1)C(c1ccc(F)cc1)CC(c1ccc(F)cc1)N2 (stereo unspecified) > 30 µM
Cc1cccc(NC(=O)CSCc2nc3c(nnn3Cc3ccc(F)cc3)c(=O)[nH]2)c1C > 30 µM
CC(=O)Nc1ccc(C2(c3ccc(NC(C)=O)cc3)NC(=O)c3ccccc32)cc1 > 30 µM
CC(C)c1c(C(=O)N/N=C/c2ccncc2)nnn1-c1nonc1N > 30 µM
Nc1nonc1-n1nnc(C(=O)N/N=C/c2ccc(Cl)cc2Cl)c1CN1CCOCC1 > 30 µM
CS(=O)(=O)Nc1ccc(-c2cc(/C=C3\SC(N)=NC3=O)c[nH]c2=O)cc1 > 30 µM
Cc1ccc(C)c(N2CC(C(=O)Nc3nccs3)CC2=O)c1 (stereo unspecified) > 30 µM
O=C(CSc1ccccc1)Nc1ccc2c(c1)C(=O)NC2=O > 30 µM
Cc1nc2c(C)cccn2c1/C(O)=C1\C(=O)C(=O)N(CCN2CCOCC2)C1c1cccs1 (stereo unspecified) > 30 µM
COc1c2ccccc2nc2ccccc12 > 30 µM
C[n+]1cccc(C2C(C#N)=C(N)Oc3c2ccc2ccccc32)c1 (stereo unspecified) > 30 µM
CCn1c2ccccc2c2nnc(SCC(N)=O)nc21 > 30 µM
Cc1ccc(NC(=O)CSCc2nc3c(nnn3Cc3ccc(F)cc3)c(=O)[nH]2)c(C)c1 > 30 µM
Cc1ccnc(NC(=O)Cn2c(=O)oc3cc(S(=O)(=O)N4CCCC4)ccc32)c1 > 30 µM
N#Cc1c2c(c(NCc3ccco3)n3c1nc1ccccc13)CCC2 > 30 µM
COc1ccc(Cl)cc1Nc1nc(N)c2ccccc2n1 > 30 µM
COc1ccccc1NC(=O)CSc1nnc(-c2ccccc2)o1 > 30 µM
CCCNC(=O)NC(C(=O)OC)C12CC3CC(CC(C3)C1)C2 (stereo unspecified) > 30 µM
CC(=NCCCn1ccnc1)c1c(O)n(Cc2ccccc2)c(=O)[nH]c1=O > 30 µM
